{
  "source": "ChEMBL document CHEMBL1201862",
  "about": "“PubChem BioAssay data set” (2004)",
  "note": "The campaign covered roughly 44,000 sequences. About 3,200 (7.3%) were called active. No stated cut-off is given here; in the data, active = GI50 up to about 1.1 µM and inactive = higher. Many of the other results were omitted from the sample, so actives are more common in it than they were. Potency and affinity values are given separately.",
  "data": [
    {"test_system": "DU-145", "units": {"GI50": "nM"}, "values": [
      {"substance": "[Bis(aminomethyl)dimethylsilane]tetrachloroplatinum(IV), CHEMBL2146190", "GI50": 5020},
      {"substance": "[Bis(aminomethyl)pentamethylenesilane]tetrachloropaltinum(IV), CHEMBL2146204", "GI50": 344},
      {"substance": "[Bis(aminomethyl)pentamethylenesilane]dichloropaltinum(II), CHEMBL2146202", "GI50": 1290},
      {"substance": "[Bis(aminomethyl)tetramethylenesilane]tetrachloropaltinum(IV), CHEMBL2146189", "GI50": 2220},
      {"substance": "CISPLATIN, CHEMBL11359", "GI50": 1990},
      {"substance": "[Bis(aminomethyl)tetramethylenesilane]dichloropaltinum(II), CHEMBL2146205", "GI50": 8150}
    ]}
  ]
}
